# Experimental data from PubChem BioAssay (NCI).
# This is part of a sample that, as a whole, favours compounds with a hit. Of some 83,000 tested, about 20% had one in any assay.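 In brief: 96-well plates, 48 h treatment, single concentration, percent growth endpoint.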 Unmarked numbers belong to inactive results. Activity calls are given as the source filed them. How the source made its calls: active means growth percent below 10; inactive means the rest.
# Columns and labels:
# Assay in all cases: NCI-60 one-dose screen, 48 h (100 = growth as untreated, 0 = no growth, -100 = all killed)
# Conditions in all cases: 10 µM unless noted
# HCT-15 colon = test system: HCT-15 colon
# HT29 colon = test system: HT29 colon
# SNB-75 CNS = test system: SNB-75 CNS
# SNB-19 CNS = test system: SNB-19 CNS
# U251 CNS = test system: U251 CNS
# PC-3 prostate = test system: PC-3 prostate
# SK-MEL-5 melanoma = test system: SK-MEL-5 melanoma
# UACC-62 melanoma = test system: UACC-62 melanoma
# LOX IMVI melanoma = test system: LOX IMVI melanoma
# SK-MEL-28 melanoma = test system: SK-MEL-28 melanoma
SMILES,growth (HCT-15 colon),growth (HT29 colon),growth (SNB-75 CNS),growth (SNB-19 CNS),growth (U251 CNS),growth (PC-3 prostate),growth (SK-MEL-5 melanoma),growth (UACC-62 melanoma),growth (LOX IMVI melanoma),growth (SK-MEL-28 melanoma)
N#CC1=C(c2cccs2)Nc2c(c(-c3ccccc3)nn2-c2ccccc2)C12C(=O)Nc1ccc(Br)cc12 (stereo not given),-6.66% (active),-32.8% (active),-39.5% (active),7.99% (active),-47.8% (active),-3.33% (active),0.371% (active),-52.3% (active),-11.3% (active),-69.6% (active)
COc1cc(C2CC(c3ccc(Cl)cc3)=Nc3c(N)nc(N)nc3N2)ccc1Oc1nc(Nc2ccc(F)cc2)nc(N(C)C)n1 (stereo not given),25.1%,14.3%,33.7%,47.7%,45%,21.9%,17.9%,84.4%,16%,75.6%
Cc1cccc(/C=C/c2ccc(NC(=S)NCCCCN(C)C)cc2)c1,-99.4% (active),-64.2% (active),-84.4% (active),-84% (active),-64.8% (active),-40.4% (active),-92.3% (active),-88.4% (active),-99.1% (active),-96.5% (active)
O=S(=O)(c1nc(-c2ccc(Br)cc2)oc1-c1ccc(Cl)cc1)N1CCCC(O)C1 (stereo not given),42.6%,11.2%,94.6%,62%,64.8%,28.2%,82.6%,53.8%,4.05% (active),79.4%
C[C@H]1[C@@H](CC(=O)N[C@@H](Cc2coc3ccccc23)B(O)O)O[C@@H]2OC3(C)CC[C@H]4[C@H](C)CC[C@@H]1[C@@]24O3,-51.7% (active),-57.4% (active),-19% (active),35%,25.2%,28.5%,-83.4% (active),-75.8% (active),-72.7% (active),5.12% (active)
Nc1cc(-c2c[nH]c3ccc(F)cc23)nc2cc(-c3c[nH]c4ccccc34)nn12,-61.2% (active),-42.8% (active),66.2%,-19.1% (active),-19.1% (active),10.3%,-4.35% (active),-8.04% (active),-83.9% (active),-33.9% (active)
CN(C)c1nc(NCCNS(=O)(=O)c2ccc(C3=Nc4c(N)nc(N)nc4NC(c4ccc(C(F)(F)F)cc4)C3)cc2)nc(N2CCOCC2)n1 (stereo not given),53.6%,9.6% (active),46%,49%,26.6%,24.2%,25.5%,51.5%,0.0978% (active),57.4%
N#CCc1nnc(NC(=O)c2ccc(-n3c(=O)[nH]c4ccccc4c3=O)cc2)s1,97.1%,116%,86.8%,94.6%,106%,105%,102%,86.8%,90.5%,103%
O=C(CSc1nc2sc3c(c2c(=O)n1-c1ccc(Cl)cc1)CCCC3)NNC(=O)c1ccc(F)cc1,91.8%,107%,76%,32%,37.8%,81.9%,66.9%,41.1%,64.2%,87%
COC(=O)c1c(C(=O)OC)c2ccc3c4ccccc4ccc3n2c1C(=O)OC,98.1%,108%,95.9%,81.1%,97.1%,98.9%,98.3%,93.6%,104%,109%
CCN1C(=O)N(CC)C2NNC(Sc3c(C(=O)O)c4ccccc4n(CCC(C)C)c3=O)=NC21 (stereo not given),2.84% (active),-30% (active),26.1%,15.5%,2.04% (active),26.1%,3.73% (active),17.9%,-41.7% (active),45.5%
CC1CCc2c(sc3nc(SCC(=O)c4cccc([N+](=O)[O-])c4)n(-c4ccccc4)c(=O)c23)C1 (stereo not given),73.6%,67.9%,85.8%,59%,17.6%,82.1%,82.6%,91.9%,53.7%,101%
N#C/C(=C/c1ccc(Cl)cc1)c1nnc(NC(=O)c2ccc(-n3c(=O)[nH]c4ccccc4c3=O)cc2)s1,95.2%,68.8%,53.3%,51.8%,27.1%,76.2%,27.7%,67.2%,41.8%,74.9%
COc1cc(C2CC(c3ccc(F)cc3)=Nc3c(N)nc(N)nc3N2)ccc1Oc1nc(Nc2ccc(F)cc2)nc(N(C)C)n1 (stereo not given),35.7%,22.1%,58.3%,65.1%,52.9%,27%,-94.3% (active),73.4%,38.5%,84.2%
Nc1nnc(-c2cncc(Br)c2)c(-c2c[nH]c3ccc(Br)cc23)n1,37.1%,35.6%,50.5%,59.5%,63%,56%,31.1%,55.2%,43.1%,67.5%
COC(=O)c1cc(C(=O)CBr)n2c1ccc1c3ccccc3ccc12,39.3%,44.6%,90.2%,55.5%,39.4%,53.1%,53.4%,51.2%,31.9%,92.3%
CCCCCCCCCCCCCCCCCC(=O)Nc1ccc(OC)cc1,99.1%,104%,144%,96.2%,102%,93.3%,102%,97.5%,95.9%,110%
O=C1CC(c2ccc(I)cc2)OC2C=Cc3ccccc3C12 (stereo not given),94.9%,90.7%,111%,101%,99.5%,101%,104%,78.9%,99.6%,116%
CS(=O)(=O)Nc1cccc(-n2cnc3cc(-c4ccc(O)cc4)ccc32)c1,30.9%,16%,53.8%,25.4%,26.2%,45.8%,19.7%,26.3%,41.9%,63.2%
COc1ccc(N=Nc2c(N)nn3c(N)c(C#N)c(-c4ccccc4)nc23)cc1,70.8%,60.9%,-15.8% (active),27.1%,21%,28.2%,34.2%,36.3%,54.9%,66.6%
Cc1nn(-c2ccccc2)c2nc(C)n(CC(=O)N/N=C/c3ccccc3O)c(=O)c12,26.7%,41.2%,76.1%,36.5%,28.7%,46.8%,-2.79% (active),3.15% (active),4.1% (active),37.9%
O=C(Nc1nc2ccc([N+](=O)[O-])cc2s1)Nc1ccccc1F,13.9%,5.55% (active),18.8%,10.2%,6.8% (active),13.9%,-51.6% (active),22.4%,10.5%,22%
N#Cc1cc(-c2ccnc(Nc3ccc(N4CCN(C5COC5)CC4)cc3)n2)ccc1N1CCCC1,41.9%,18.6%,15.7%,117%,75.7%,64.4%,62.2%,87.1%,40%,77.2%
N#C/C(=C1/C(=O)Nc2ccccc21)c1nnc(NC(=O)c2ccc(-n3c(=O)[nH]c4ccccc4c3=O)cc2)s1,14.8%,26.9%,79.5%,51.1%,37.5%,31.8%,10.3%,42%,0.591% (active),34.4%
Cc1ccc(Cl)cc1NC(=O)N/C(N)=N/c1nc2ccccc2s1,-22.4% (active),-69.5% (active),-4.17% (active),12.5%,-43.8% (active),2.99% (active),-56.9% (active),-11.4% (active),-83.3% (active),19.6%
Nc1ccc(-c2ccc3ncnc(N4CCc5cc(F)c(Cl)cc54)c3c2)cn1,24.8%,25.9%,-4.49% (active),39.3%,43.8%,19%,16.6%,15%,18.7%,41.4%
